Screening data deposited in PubChem by National Center for Advancing Translational Sciences (NCATS).
HEK293 cAMP cs – qHTS Assay for Agonists of the Thyroid Stimulating Hormone Receptor: Activators of Intracellular cAMP Concentrations in Parental HEK 293; 73,000 compounds, 2.5% hits; parental HEK293 CNG cAMP sensor, membrane potential fluorescence; AID 938, 2007; Potency, µM (highest dose often 57.1 µM), without a hit: at the top dose activation, actives largely listed as activators; active = well fitted activation curve with a large enough effect; inconclusive = small, poorly fitted or top-dose-only effect; inactive = no such curve, though single readings can be large or run the other way; note: % of control where 0% means no effect; nearly all actives have a fitted effect of over 55% in size
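Parental HEK 293 cells stably expressing a cAMP-gated CNG channel were loaded with membrane potential dye containing 100 uM RO 20-1724 for 60 min. Compound added for 30 min; depolarization read as fluorescence intensity at 590 nm.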
TSHR ag – qHTS Assay for Agonists of the Thyroid Stimulating Hormone Receptor | AID 926, 2007 | 73,000 compounds, 0.48% hits | Potency, µM (highest dose often 57.1 µM), without a hit: at the highest dose activation, actives largely listed as activators | HEK293-CNG-TSHR cells (CNG channel as cAMP sensor), membrane potential dye, cAMP; active = well fitted activation curve with a large enough effect in the main read-out, with a control signal flat, not every such curve was filed as active; inconclusive = small, poorly fitted or top-dose-only effect, or a change in a side signal; inactive = no such curve, though single readings can be large or run the other way; % of control where 0% means no effect;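 note: the control signal comes from parental cells without the receptor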
Target sequence (P16473 whole entry, looked up): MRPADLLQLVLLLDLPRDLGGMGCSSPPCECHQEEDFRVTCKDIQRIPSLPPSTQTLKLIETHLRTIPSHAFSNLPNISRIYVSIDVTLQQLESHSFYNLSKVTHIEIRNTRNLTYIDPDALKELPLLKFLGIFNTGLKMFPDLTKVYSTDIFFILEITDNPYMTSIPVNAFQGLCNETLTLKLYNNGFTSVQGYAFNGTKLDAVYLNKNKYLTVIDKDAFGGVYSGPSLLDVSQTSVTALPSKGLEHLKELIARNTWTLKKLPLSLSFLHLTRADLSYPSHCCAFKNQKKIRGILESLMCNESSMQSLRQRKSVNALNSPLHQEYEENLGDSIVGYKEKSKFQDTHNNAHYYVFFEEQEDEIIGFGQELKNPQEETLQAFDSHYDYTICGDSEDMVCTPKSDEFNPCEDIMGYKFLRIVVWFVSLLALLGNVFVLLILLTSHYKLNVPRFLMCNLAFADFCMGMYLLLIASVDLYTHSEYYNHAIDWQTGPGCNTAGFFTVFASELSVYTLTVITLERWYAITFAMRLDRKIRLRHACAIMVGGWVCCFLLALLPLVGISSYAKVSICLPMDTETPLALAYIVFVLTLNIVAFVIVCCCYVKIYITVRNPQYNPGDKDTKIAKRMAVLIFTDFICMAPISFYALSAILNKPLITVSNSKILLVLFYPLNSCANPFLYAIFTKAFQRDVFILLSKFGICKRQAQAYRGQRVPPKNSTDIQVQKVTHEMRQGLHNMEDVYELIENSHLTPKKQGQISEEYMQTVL
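HEK 293 cells stably expressing TSHR and a modified CNG channel, with CNG-only parental cells as counterscreen, were preloaded 60 min at room temperature with membrane potential dye containing 100 uM RO 20-1724. Compound exposure was 30 min, and depolarization was read as fluorescence at 590 nm.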
An asterisk follows results filed as active; u = inconclusive; x = no result given; [ ] = another dose, or the depositor's remark. In the library only some 2.9% were active in any assay of this set; here they are far more common. Potency is the fitted concentration of half-maximal effect.

SMILES	HEK293 cAMP cs	TSHR ag
COc1ccc2nc(C)cc(SCC(=O)O)c2c1	3%	-3%
FC(F)(F)c1ccccc1-c1ccc2ncnc(NC3CC3)c2c1	32µM*	u
CCCNC(=O)OC[C@H]1O[C@@H](CCO/N=C\[C@@H](NS(=O)(=O)c2ccc(C)cc2)[C@H](C)/C=C\CC(=O)OC)C=C[C@@H]1Oc1ccc(OC)cc1	13%[11.4 µM]	0%[11.4 µM]
COCCNC(=O)C(c1ccccc1C)N(CCOC)C(=O)Cn1nnc2ccccc21 (stereo unspecified)	11%	1%
Cc1cc(C(=O)COc2ccc(-c3nnco3)cc2)c(C)n1Cc1ccccc1	13µM*	u
CC(C)C[C@@H](CC(=O)N[C@@H](CCCN)CC(=O)N[C@@H]1CCCC[C@H]1C(=O)N[C@H](CC(=O)N[C@@H](CCC(=O)O)CC(=O)O)CC(C)C)NC(=O)[C@@H]1CCCC[C@H]1N	6%	x
COc1ccc(Cc2nnc3n2N=C(c2cc4ccccc4o2)CS3)cc1OC	25µM*	u
C=C(CC1([C@@H](NP(=O)(c2ccccc2)c2ccccc2)[C@H]2C[C@@H]2CCCC)CC1)c1ccccc1	11%	7%
CCCCNc1nc(C)nc2c1nc(-c1ccccc1)n2CC(C)(C)CN(C)C	32µM*	u
CC(=NC1CCCCC1)c1ccccc1O	0%[11.4 µM]	-1%[11.4 µM]
COc1ccc(-c2noc(COc3ccc4ccccc4c3Br)n2)cc1OC	16%	x
CCC(C)(C(=O)NC1CCCC1)N(Cc1cccs1)C(=O)Cc1cccs1 (stereo unspecified)	2.5µM*	u
COc1ccc(-n2c(C)cc(C(=O)CSc3nn4c(=O)c(C(C)(C)C)nnc4s3)c2C)cc1	-1%	3%
CCC/C=C(\CCC)C(NC(=O)c1ccc(-c2ccccc2)cc1)c1ccc(C(=O)OC)cc1 (stereo unspecified)	26%	6%
CC(C(=O)NC1CCCC1)N(Cc1ccc2c(c1)OCO2)C(=O)c1snc(C(N)=O)c1N (stereo unspecified)	13%	x
O=C(OCC1CO1)C1CCCCC1C(=O)OCC1CO1 (stereo unspecified)	25%	20%
CCOC(=O)c1c(-c2ccc(C)o2)csc1NC(=O)CSc1nnc(C)s1	32µM*	u
CCN(CC)CCCC(C)NC(=O)c1ccc(Cc2nc3ccccc3[nH]2)cc1 (stereo unspecified)	-16%	2%
COc1ccc2c(C)cc(SCC#N)nc2c1	32µM*	u
CCOC(=O)c1cnc2c(C)cccc2c1NCc1ccco1	25µM*	u
Cc1ccc(Cl)cc1N1CCN(Cc2nnnn2C2CCCCC2)CC1	13µM*	u
COC(=O)CSc1nnc2n1C(C)(C)Cc1ccccc1-2	11%	4%
COC(=O)[C@@]1(Cc2ccc(OC)cc2)[C@H]2c3cc(C(=O)N4CCCC4)n(CCN4CNCC4=O)c3C[C@H]2CN1C(=O)c1ccccc1	-1%	10%
CN(C)CCNc1oc(COc2cccc(Cl)c2)nc1C#N	-3%	-11%
CCN1CCC(C(=O)NC2CCCC2)(N(Cc2cccs2)C(=O)Cn2nnc3ccccc32)CC1	-1%	8%
SMILES	HEK293 cAMP cs	TSHR ag
COC(=O)c1ccccc1NC(=O)c1ccc(-c2ccccc2F)o1	21%	28%
COCCn1c(=O)c(C)nc2cncnc21	9%	10%
COc1cc2nc(N3CC=[N+](C(=O)c4ccco4)CC3)nc(N)c2cc1OC	-2%	-1%
CCOC(=O)N1CCC(NC(=O)Cn2c3ccccc3c3cn[nH]c(=O)c32)CC1	5%	-3%
O=C(CCN1C(=O)c2ccccc2C1=O)N1CCN(c2ccccn2)CC1	6%	6%
C/C(=N/S(=O)(=O)c1ccc(Cl)c(Cl)c1)OCC(C)(C)C	4%[11.4 µM]	9%[11.4 µM]
CC(=O)NCCNc1nc(-c2ccccc2Cl)nc2ccccc12	9%	10%
Cc1cc(C)c2nc(-c3ccccn3)cc(C(=O)NCc3ccco3)c2c1	25µM*	u
Cn1c(=O)c(-c2cc(F)cc(F)c2)nc2cnc(Oc3cccc(Cl)c3)nc21	18%	9%
S=C1N[C@H](c2ccccc2)N[C@H](c2ccccc2)S1	-54%[11.4 µM]	u
CC(C)CO/N=C1/C[C@@H](O)[C@@H](O)[C@@H]2[C@@H]3C(=O)N(c4cccc(Oc5ccccc5)c4)C(=O)[C@H]3CC[C@H]12	-1%[11.4 µM]	-5%[11.4 µM]
CC(C)c1cccc2nc3c(c([Si](C)(C)C)c12)Cn1c-3cccc1=O	13µM*	u
CCc1c2c(nc3c(C(C)C)cccc13)-c1cccc(=O)n1C2	25µM*	u
CO[C@@H]1/C=C\O[C@@]2(C)Oc3c(C)c(O)c4c(c3C2=O)C(=N[C@H]2CC[C@H](O)O[C@@H]2C)C=C(NC(=O)/C(C)=C\C(=O)[C@@H]2C[C@@H]2[C@@H](O)[C@H](C)[C@@H](O)[C@H](C)[C@H](OC(C)=O)[C@@H]1C)C4=O	10%[11.4 µM]	-6%[11.4 µM]
COc1ccc(C(=O)N2c3cc4c(cc3C(C)=CC2(C)C)OCO4)cc1	19%	16µM*
CCc1c(C#N)c(SCc2c(C)noc2C)nc2c1C(=O)CC(C)(C)C2	13µM*	u
CCCC=O	-5%	-6%
C=CCN1CN(S(=O)(=O)c2cccs2)c2nc3ccccc3nc21	19%	x
CCCCOCCOCCOCc1cc2c(cc1CCC)OCO2	32µM*	u
C[C@H]1[C@H](NC(=O)/C(=N/OC(C)(C)C(=O)O)c2csc(N)n2)C(=O)N1S(=O)(=O)O (stereo in doubt)	6%[25.6 µM]	-1%[25.6 µM]
CC(C)c1ccc(/C=C2\C=C(c3ccc4ccccc4c3)OC2=O)cc1	11%[11.4 µM]	7%[11.4 µM]
O=C(c1cccc(F)c1)N1CCN(S(=O)(=O)c2ccccc2)CC1	4%	6%
C[C@H](CN(C)C)C(=O)c1ccccc1C(=O)O	1%[11.4 µM]	-1%[11.4 µM]
COc1ccc(-c2noc(-c3ccccc3C(=O)NCc3ccco3)n2)cc1	16µM*	u
CC1(C)OC(C(O)(c2cccc3c2oc2ccccc23)c2cccc3c2oc2ccccc23)C(C(O)(c2cccc3c2oc2ccccc23)c2cccc3c2oc2ccccc23)O1 (stereo unspecified)	-2%[11.4 µM]	-4%[11.4 µM]
SMILES	HEK293 cAMP cs	TSHR ag
Cc1nc(NC2CCCCC2)c2nc(-c3ccccc3)n(CCN(C)C)c2n1	10µM*	u
COC(=O)[C@@]1(C)C=C[C@@H](Cc2ccccc2)N1C	20µM*	u
C=C(CC(=O)O)C(=O)O (tested in a mixture with another compound)	-5%[11.4 µM]	-6%[11.4 µM]
Cc1nc2ccccc2c(=O)n1NC(=O)c1c(O)c2ccccc2n(C)c1=O	-7%	-4%
COc1cccc(-c2nnc(SCC(=O)N3CC(C)CC(C)C3)o2)c1 (stereo unspecified)	20%	x
CN(C)CCC(=O)[C@@]1(O)CC[C@H]2[C@H]3CC=C4C[C@@H](O)CC[C@]4(C)[C@H]3CC[C@]21C	5%[11.4 µM]	3%[11.4 µM]
O=C(COc1ccccc1)Nc1nc(-c2cccs2)cs1	25µM*	u
Cc1cc(-c2nc3ncccc3o2)ccc1NC(=O)CC(C)C	19%	4%
CC(=O)OC[C@@H]1O[C@H](CCO/N=C(\C)CCN2CCCc3nc(C)c(C)cc32)C=C[C@@H]1OC(C)=O	4%[11.4 µM]	-3%[11.4 µM]
COc1ccccc1NC(=O)CN1CCN(c2ccc(Cl)cc2)CC1	20µM*	u
COCCn1nnnc1C(c1ccccc1OC)N1CCN(c2ccccc2F)CC1 (stereo unspecified)	7.9µM*	u
COc1ccccc1-c1nnc2sc(-c3ccc(N(C)C)cc3)nn12	26%	x
C1CCCNCC1	17%	-3%
COC(=O)C1=C(C)N(Cc2ccco2)C(=O)C1	22%	3%
CN(C)CCOC(=O)c1ccc(N)cc1	5%[11.4 µM]	4%[11.4 µM]
CN(Cc1ccco1)c1cc(-c2ccoc2)ncn1	-1%	4%
C[C@@H]1C(=O)O[C@@H]2C[C@@]34[C@H]5C[C@@H](C(C)(C)C)[C@@]36[C@@H](OC(=O)[C@@H]6O)O[C@]4(C(=O)O5)[C@@]12O	-5%	-3%
CC[C@H]1CN(C)[C@H]2Cc3c([nH]c4ccccc34)C(=O)C[C@H]1[C@H]2C(=O)OC	-1%[11.4 µM]	0%[11.4 µM]
COc1ccc(O[C@H]2C=C[C@@H](c3ccccc3)O[C@H]2COC(=O)CC/C(C)=N\O[C@@H](C)c2cc(-c3c(C)cc(C)cc3C)no2)cc1	1%[11.4 µM]	10%[11.4 µM]
Nc1ncnc2c1ncn2[C@H]1O[C@@H](C(=O)OCCO)[C@@H](O)[C@H]1O	0%[11.4 µM]	14%[11.4 µM]
